From PubChem BioAssay AID1159580 (chemical genetic matrix, 2015)
The whole screen tested about 5,500 compounds, of which about 2,000 (36%) were called active. Roughly 18% stayed inconclusive and do not appear here. Rule as the data show it: active = normalized growth mostly below about 0.91 (no sharp cut-off); inconclusive = no clear call, values can overlap the other calls; inactive = mostly above about 0.92. The list shows a part of the results.

Experiment: chemical genetic growth profiling, strain panel (AID 1159580);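 also: tested at 20 µM; growth read once vehicle control cultures reached saturation at 30 °C; 1 = growth at the plate median or of vehicle wells; lower values mean less growth of the strain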
Conditions: growth OD

Measured: normalized growth

COc1cc([C@H]2Oc3cc([C@H]4Oc5cc(O)cc(O)c5C(=O)[C@@H]4O)ccc3O[C@@H]2CO)ccc1O
inactive: S. cerevisiae deletion strains, locus YJR075W, strain HOC1, stronger effect = lower value 0.999 | S. cerevisiae deletion strains, locus YKL009W, strain mrt4, stronger effect = lower value 0.984 | S. cerevisiae deletion strains, locus YKL068W, stronger effect = lower value 0.981 | S. cerevisiae deletion strains, locus YKL085W, strain MDH1 (second series), stronger effect = lower value 1.02 | S. cerevisiae deletion strains, locus YKL085W, strain MDH1, stronger effect = lower value 1.02 | S. cerevisiae deletion strains, locus YKL160W, strain elf1, stronger effect = lower value 1.01 | S. cerevisiae deletion strains, locus YKL190W, strain CNB1, stronger effect = lower value 0.989 | S. cerevisiae deletion strains, locus YKR001C, strain vps1, stronger effect = lower value 0.961 | S. cerevisiae deletion strains, locus YKR026C, strain gcn3, stronger effect = lower value 1.01 | S. cerevisiae deletion strains, locus YKR091W, strain srl3, stronger effect = lower value 1.01 | S. cerevisiae deletion strains, locus YLL001W, strain dnm1, stronger effect = lower value 1.01 | S. cerevisiae deletion strains, locus YLL026W, stronger effect = lower value 1.01 | S. cerevisiae deletion strains, locus YLL041C, strain sdh2, stronger effect = lower value 1.01 | S. cerevisiae deletion strains, locus YLR027C, strain aat2, stronger effect = lower value 1.02 | S. cerevisiae deletion strains, locus YLR039C, strain RIC1, stronger effect = lower value 0.945 | S. cerevisiae deletion strains, locus YLR058C, strain SHM2, stronger effect = lower value 0.998 | S. cerevisiae deletion strains, locus YLR102C, strain apc9, stronger effect = lower value 0.979 | S. cerevisiae deletion strains, locus YLR113W, strain HOG1, stronger effect = lower value 0.986 | S. cerevisiae deletion strains, locus YLR221C, strain rsa3, stronger effect = lower value 0.988 | S. cerevisiae deletion strains, locus YLR258W, strain gsy2, stronger effect = lower value 1 | S. cerevisiae deletion strains, locus YLR262C, strain YPT6 (second series), stronger effect = lower value 1.03 | S. cerevisiae deletion strains, locus YLR262C, strain YPT6, stronger effect = lower value 0.953 | S. cerevisiae deletion strains, locus YLR268W, strain sec22, stronger effect = lower value 0.965 | S. cerevisiae deletion strains, locus YLR320W, strain mms22, stronger effect = lower value 0.991 | S. cerevisiae deletion strains, locus YLR330W, strain CHS5, stronger effect = lower value 1 | S. cerevisiae deletion strains, locus YLR342W, strain FKS1 (second series), stronger effect = lower value 1.01 | S. cerevisiae deletion strains, locus YLR342W, strain FKS1, stronger effect = lower value 1.01 | S. cerevisiae deletion strains, locus YLR357W, strain rsc2, stronger effect = lower value 1.03 | S. cerevisiae deletion strains, locus YLR370C, strain arc18, stronger effect = lower value 1 | S. cerevisiae deletion strains, locus YLR371W, strain rom2, stronger effect = lower value 0.971 | S. cerevisiae deletion strains, locus YLR384C, strain iki3, stronger effect = lower value 1.02 | S. cerevisiae deletion strains, locus YLR418C, strain cdc73, stronger effect = lower value 0.978 | S. cerevisiae deletion strains, locus YML016C, strain PPZ1, stronger effect = lower value 1.01 | S. cerevisiae deletion strains, locus YML032C, strain rad52, stronger effect = lower value 0.945 | S. cerevisiae deletion strains, locus YML120C, strain ndi1, stronger effect = lower value 1.01 | S. cerevisiae deletion strains, locus YML124C, strain tub3, stronger effect = lower value 0.986 | S. cerevisiae deletion strains, locus YMR058W, strain fet3, stronger effect = lower value 0.998 | S. cerevisiae deletion strains, locus YMR078C, strain ctf18, stronger effect = lower value 0.979 | S. cerevisiae deletion strains, locus YMR125W, strain sto1, stronger effect = lower value 1.03 | S. cerevisiae deletion strains, locus YMR129W, stronger effect = lower value 1.01 | S. cerevisiae deletion strains, locus YMR205C, strain PFK2, stronger effect = lower value 1.01 | S. cerevisiae deletion strains, locus YMR223W, strain ubp8, stronger effect = lower value 0.958 | S. cerevisiae deletion strains, locus YMR231W, strain pep5, stronger effect = lower value 1.01 | S. cerevisiae deletion strains, locus YMR263W, strain SAP30, stronger effect = lower value 0.998 | S. cerevisiae deletion strains, locus YMR307W, strain GAS1, stronger effect = lower value 0.905 | S. cerevisiae deletion strains, locus YNL067W, strain RPL9B, stronger effect = lower value 0.994 | S. cerevisiae deletion strains, locus YNL071W, strain lat1, stronger effect = lower value 0.995 | S. cerevisiae deletion strains, locus YNL128W, strain TEP1, stronger effect = lower value 0.993 | S. cerevisiae deletion strains, locus YNL153C, strain GIM3, stronger effect = lower value 1 | S. cerevisiae deletion strains, locus YNL183C, strain NPR1, stronger effect = lower value 0.932 | S. cerevisiae deletion strains, locus YNL209W, strain ssb2, stronger effect = lower value 1.01 | S. cerevisiae deletion strains, locus YNL233W, strain BNI4, stronger effect = lower value 0.997 | S. cerevisiae deletion strains, locus YNL248C, strain rpa49, stronger effect = lower value 1.01 | S. cerevisiae deletion strains, locus YNL250W, strain rad50, stronger effect = lower value 0.975 | S. cerevisiae deletion strains, locus YNL271C, strain bni1, stronger effect = lower value 0.969 | S. cerevisiae deletion strains, locus YNL298W, strain CLA4, stronger effect = lower value 0.965 | S. cerevisiae deletion strains, locus YNL307C, strain MCK1, stronger effect = lower value 0.969 | S. cerevisiae deletion strains, locus YNL322C, strain KRE1 (second series), stronger effect = lower value 1.01 | S. cerevisiae deletion strains, locus YNL322C, strain KRE1, stronger effect = lower value 0.993 | S. cerevisiae deletion strains, locus YNR049C, strain mso1, stronger effect = lower value 1.01 | S. cerevisiae deletion strains, locus YNR052C, strain pop2, stronger effect = lower value 0.979 | S. cerevisiae deletion strains, locus YOL006C, strain TOP1, stronger effect = lower value 0.969 | S. cerevisiae deletion strains, locus YOL012C, strain htz1 0.746 | S. cerevisiae deletion strains, locus YOL147C, strain pex11, stronger effect = lower value 0.973 | S. cerevisiae deletion strains, locus YOR001W, strain rrp6, stronger effect = lower value 1.01 | S. cerevisiae deletion strains, locus YOR061W, strain CKA2, stronger effect = lower value 1 | S. cerevisiae deletion strains, locus YOR069W, strain VPS5, stronger effect = lower value 1.01 | S. cerevisiae deletion strains, locus YOR070C, strain gyp1, stronger effect = lower value 1.01 | S. cerevisiae deletion strains, locus YOR080W, strain dia2, stronger effect = lower value 1.02 | S. cerevisiae deletion strains, locus YOR083W, strain WHI5, stronger effect = lower value 1.01 | S. cerevisiae deletion strains, locus YOR106W, strain vam3, stronger effect = lower value 1.01 | S. cerevisiae deletion strains, locus YOR136W, strain idh2, stronger effect = lower value 0.973 | S. cerevisiae deletion strains, locus YOR144C, strain elg1, stronger effect = lower value 0.96 | S. cerevisiae deletion strains, locus YOR184W, strain ser1, stronger effect = lower value 0.947 | S. cerevisiae deletion strains, locus YOR231W, strain MKK1, stronger effect = lower value 1.02 | S. cerevisiae deletion strains, locus YOR265W, strain rbl2, stronger effect = lower value 1.01 | S. cerevisiae deletion strains, locus YOR270C, strain vph1, stronger effect = lower value 0.961 | S. cerevisiae deletion strains, locus YOR290C, strain snf2, stronger effect = lower value 0.996 | S. cerevisiae deletion strains, locus YOR316C, strain cot1, stronger effect = lower value 0.985 | S. cerevisiae deletion strains, locus YPL051W, strain arl3, stronger effect = lower value 1 | S. cerevisiae deletion strains, locus YPL055C, strain LGE1, stronger effect = lower value 0.995 | S. cerevisiae deletion strains, locus YPL078C, strain atp4, stronger effect = lower value 1.02 | S. cerevisiae deletion strains, locus YPL106C, strain sse1, stronger effect = lower value 0.994 | S. cerevisiae deletion strains, locus YPL240C, strain hsp82, stronger effect = lower value 1.01 | S. cerevisiae deletion strains, locus YPL241C, strain CIN2, stronger effect = lower value 0.975 | S. cerevisiae deletion strains, locus YPL256C, strain CLN2, stronger effect = lower value 1.01 | S. cerevisiae deletion strains, locus YPR119W, strain clb2, stronger effect = lower value 0.993 | S. cerevisiae deletion strains, locus YPR141C, strain kar3, stronger effect = lower value 0.985 | S. cerevisiae deletion strains, locus YPR163C, strain tif3, stronger effect = lower value 0.973 | S. cerevisiae deletion strains, locus YPR167C, strain met16, stronger effect = lower value 0.996 | S. cerevisiae deletion strains, strain wtn01, stronger effect = lower value 0.987 | S. cerevisiae strains, strain wild type, stronger effect = lower value 1
